According to the supplement of paper PMC11417369:
± gives the standard deviation of the averaged measurements. In all, about 25,000 sequences were measured (“ln(normalized median fluorescence intensity)”: median about 8.6, highest 2% from about 10 on). The entries come from a sample that favours the highest values as a whole.

What follows are sequences tested on PfAP2-EXP AP2 domain (GST-tagged) (assay: gcPBM binding intensity (ln(normalized median fluorescence intensity)); higher = stronger DNA binding).
Outline: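 Plasmodium falciparum DNA-binding domains carrying a GST tag were expressed in E. coli and applied for 1 h, at about 25 μg on average, to an Agilent 4 × 180k array. The array held primer-extended double-stranded 36-bp intergenic genomic probes together with negative controls, and binding took place in 1× PBS with 1% milk, 0.2 mg/ml BSA, 0.5% salmon testes DNA and 0.03% Triton X-100. An Alexa488 anti-GST antibody detected bound protein, and the array was scanned at 488 nm. Binding intensity is taken as the highest Masliner-normalised natural-log median intensity across replicate spots of either probe orientation.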

Sequence | gcPBM binding intensity (ln)
TTTATTAATTTATAGTGTACATATTAATAATATATT [XGTACX_site7949] | 8.35 ± 0.2
CTAAAATACGGACACACACACACATATATATATATA [CACACA_site6138] | 10.3 ± 0.15
TACACAAGCAGACACACACACATATATATATATATA [CACACA_site1270] | 10.1 ± 0.53
TATATATATATATATGCATGTACATATATTTGTTAT [TGCATGCA_site379] | 10.3 ± 0.17
ATTACATGATATATCACACACACATATAGATATATA [CACACA_site7352] | 8.65 ± 0.44
TTATAAGATTTATGTACACACATATACTCACCTCTA [CACACA_site729] | 8.51 ± 0.25
TTTTTTTTTCTTTCTTTCTTTTGTAAAAACCTCAAA [CACACA_negctrl_site723] | 8.46 ± 0.37
TTATATAAAACATTAACACACAAAGAAAAAAAATTA [CACACA_site1793] | 8.57 ± 0.47
ATATATATATATGTATGTACATATTTTTTTTAACAC [XGTACX_site8475] | 9.93 ± 0.4
AAATAATAAATTATAACACACATATATATATATATA [CACACA_site4045] | 10 ± 0.47
AGTTTAATTTTGTATACACACATTTGAATTATTAAT [CACACA_site7625] | 8.77 ± 0.5
AAAAAAAAAAAAAACACACACACACCCACATATACA [CACACA_site2663] | 8.53 ± 0.2
AATTAGATACTAACAAGTACATATATATATATATAT [XGTACX_site2252] | 10.2 ± 0.26
TCAACAAAATTGAAGGAACACACATACATATATATA [CACACA_site7940] | 8.87 ± 0.23
TTTTTATAACATAAAAGTACATATTTTTAATTTAAT [XGTACX_site4394] | 8.05 ± 0.4
TTCTTTGTTTTTTTTTTTTTTTTAAAAGATAATATT [XGTACX_negctrl_site381] | 8.43 ± 0.25
AAATTATAATATAATACACACATAAAAAAAAAATCA [CACACA_site3634] | 8.6 ± 0.43
TTAAAAAAAAAACACACACACATACACATATATATA [CACACA_site3299] | 8.77 ± 0.33
GATCTATATATCATTACACACTTGAATTACTTAAAA [CACACA_site21] | 8.49 ± 0.36

Sequence | gcPBM binding intensity (ln)
TGGAAAATTATTAACACACACATATAAATATATATA [CACACA_site46] | 8.4 ± 0.45
CACCCACCCACATACACACACATACACATATATATA [CACACA_site1722] | 9.3 ± 0.45
AAAATCTAGGTATTTATACACACTAAAATAATATAC [CACACA_site623] | 8.52 ± 0.3
CACAGACACGGACACACACACACAAAAAAAAAAAGA [CACACA_site4436] | 8.44 ± 0.57
GTTTTTTTTATATATTGTACAAATAATATATTATAT [XGTACX_site29] | 9.02 ± 0.37
GGACAAGTTTTTTACATAAATAAAAAAAATAAAAAA [XGTACX_negctrl_site125] | 8.44 ± 0.42
TAATTGATTCTTCACCGTACTCACACATATATATAT [XGTACX_site6530] | 9.61 ± 0.14
TTTTAAAAAGATCATTAAAAAAAAAAAAAGAACAAA [CACACA_negctrl_site528] | 8.53 ± 0.41
ACTACATAATATTTACGTACCTAAAAAATTCTTATA [XGTACX_site509] | 8.51 ± 0.33
TATAAAAATAATATTACACACATGTAAAATGCCCGT [CACACA_site7522] | 8.49 ± 0.31
ATTTTTGAACGGTACAGTACAGAATTTAATTAACCC [XGTACX_site47] | 9.13 ± 0.54
CACCCACTAATAAACACACACATATATATATATATA [CACACA_site389] | 10.2 ± 0.35
TTTTTAAAACATATCACACATATATATATATATATA [CACACA_site5991] | 10.3 ± 0.41
AATAAATAAATAAGTACACACATATAAATATAAATA [CACACA_site6271] | 8.69 ± 0.27
TATAATTATATTTGGAGTACAAATTTTTTTTTTTTT [XGTACX_site7494] | 8.3 ± 0.32
TTTTTTAAAATAATAGGTACACATAAAAAAAAAAAA [XGTACX_site2517] | 8.72 ± 0.67
TTTAAGCAAAAACACACACACATATATATATATATA [CACACA_site349] | 10.1 ± 0.41
CTTTAAGTTATATGAAGTACAATTTAAAAAAATGAA [XGTACX_site358] | 8.41 ± 0.38
ATATTATATAATAATGCATGCACCTTATTTTCATTT [TGCATGCA_site405] | 10.2 ± 0.44

Sequence | gcPBM binding intensity (ln)
GTACCTATTTCATACACACACACACGCAAACAAACA [CACACA_site6590] | 9.01 ± 0.34
ATATATATTATAAAATGTACAAATGTTATATAAAAT [XGTACX_site4750] | 8.85 ± 0.45
TTTTAAACAGGACACACACACATATATATATATATA [CACACA_site4664] | 10.1 ± 0.42
TAATATCTACATATATGTACATATATATATATATAT [XGTACX_site7979] | 9.94 ± 0.4
AGTATACACAGACACACACACACATATATATATATA [CACACA_site8510] | 10.2 ± 0.23
TACGTTCTGATATATACACACCTGGTATTAATTATG [CACACA_site7113] | 8.93 ± 0.46
AAAGGGATAACACCAAAAAAAATAAAAATAAAAATA [GTGCAC_negctrl_site680] | 8.61 ± 0.54
AGCTCTCAAAATTATTCACACGTGTCCTGTTATATA [CACACA_site5415] | 9.26 ± 0.47
TAATTGTAGACATGCACACACAAATATTATATATGT [CACACA_site845] | 8.72 ± 0.45
TTATGTTCTTTAAAACCACACACCCCCCAACCCCCC [CACACA_site8742] | 10.9 ± 0.29
AAAAAAAAAAATATCACACACACATAAATATAAACA [CACACA_site7138] | 8.6 ± 0.61
TTAAGATCCTAAAAAACACACAATTGTGAATAATAA [CACACA_site3872] | 8.69 ± 0.53
TGTATAATATTTGGTGCACACAAATTAACAACTGTT [CACACA_site9245] | 9.21 ± 0.32
AAAAAAAAAAAAAACACACACACACCCAAATATATA [CACACA_site1169] | 8.71 ± 0.3
ATATATATATATATATGTACTCATATTTTATTATTT [XGTACX_site898] | 10.1 ± 0.3
ATAAATATACATTATACCGACCATGTGGATATTATA [XGTACX_negctrl_site241] | 8.43 ± 0.49
ATAAAATTTTATATGGGTACATAATATAATATATAT [XGTACX_site8160] | 8.84 ± 0.41
TCGTGTTTTAAAAAAATGAAGAAAAGTAAAAAAAAA [XGTACX_negctrl_site23] | 8.46 ± 0.67
ATATAAAAAGTGTATCGTACATTTACTTATTTTATA [XGTACX_site6249] | 8.46 ± 0.3
